Compounds with a hit are over-represented: about 28% of the library has one in this group of screens.
CYP2C19 act – human CYP2C19 activators, primary screen, biochemical, luminescence | recombinant CYP2C19, luciferin-H EGE luminescence; hits give high values; 0 = fully inhibited enzyme, 1 = untreated enzyme | activation factor at 5 µM | AID 1025, 2008 | Cytochrome P450 2C19 (Homo sapiens), P33261 | 96,000 tested, under 10 active;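 active = activation factor of at least 2 at 5 µM in the primary screen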;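 note: 0 = wells with 2.5 mM tranylcypromine and 1 = vehicle-only wells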
CYP2C9 act – human CYP2C9 activators, primary screen, biochemical, luminescence | hit rate 1.4% among 96,000 | Cytochrome P450 2C9 (Homo sapiens), P11712 | recombinant CYP2C9, luciferin-H conversion; hits give high values; factor 1 = untreated enzyme, 0 = blocked | activation factor at 5 µM;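 active = activation factor of 2 or more for CYP2C9 at a 5 µM dose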;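 note: 0 = sulfaphenazole-blocked wells and 1 = vehicle-only wells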
CD11b adhes enh – enhancers of CD11b/CD18 adhesion to fibrinogen, primary screen, K562 cells, luminescence | Integrin beta-2 (Homo sapiens) + Integrin alpha-M (Homo sapiens), P05107+P11215 | ATPlite luminescence | activation, % at 10 µM | hit rate 0.07% among 93,000 | AID 1499, 2009;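 active = 10 µM primary screen giving 50% or more activity, confirmed by 40% or more on retest at that dose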
Target sequence (P05107 whole entry, looked up, other chains not shown): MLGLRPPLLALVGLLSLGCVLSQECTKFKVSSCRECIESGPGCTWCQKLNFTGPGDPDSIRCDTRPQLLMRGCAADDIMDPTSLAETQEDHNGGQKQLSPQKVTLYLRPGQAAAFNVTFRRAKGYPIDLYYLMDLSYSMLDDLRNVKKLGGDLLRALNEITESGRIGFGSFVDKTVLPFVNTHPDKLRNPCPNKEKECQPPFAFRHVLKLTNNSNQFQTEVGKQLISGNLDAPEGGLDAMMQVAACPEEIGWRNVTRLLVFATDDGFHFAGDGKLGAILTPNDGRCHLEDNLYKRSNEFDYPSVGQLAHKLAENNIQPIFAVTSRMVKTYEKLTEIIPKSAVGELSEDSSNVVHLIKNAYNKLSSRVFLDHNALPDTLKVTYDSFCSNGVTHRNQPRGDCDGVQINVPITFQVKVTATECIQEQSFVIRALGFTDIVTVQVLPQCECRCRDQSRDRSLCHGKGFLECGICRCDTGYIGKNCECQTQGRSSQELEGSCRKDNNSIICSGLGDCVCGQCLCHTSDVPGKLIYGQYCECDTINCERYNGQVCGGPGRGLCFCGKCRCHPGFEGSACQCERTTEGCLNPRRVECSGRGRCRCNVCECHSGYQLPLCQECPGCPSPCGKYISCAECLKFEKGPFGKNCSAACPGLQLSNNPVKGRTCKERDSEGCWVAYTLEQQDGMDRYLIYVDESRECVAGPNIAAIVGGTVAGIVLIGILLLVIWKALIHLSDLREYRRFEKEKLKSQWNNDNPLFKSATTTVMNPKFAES
CYP2C9 inh – blockers of cytochrome P450 2C9 activity – biochemical, luminescence, ADME assay, primary screen. P11712. CYP2C9 Supersomes, luciferin-H conversion. inhibition, % at 5 µM. hit rate 20% among 96,000;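 active = blocking of liver enzyme CYP2C9 beyond about 50% at 5 µM, limit read from the data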
CYP2C19 inh – blockers of cytochrome P450 2C19 activity – biochemical, luminescence, ADME assay, primary screen; AID 778, 2007; CYP2C19 Supersomes, luciferin-H EGE luminescence, 30 min; inhibition, % at 5 µM; hit rate 21% among 96,000;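 active = CYP2C19 inhibition above a set limit at 5 µM in the primary screen, cut at about 50% in these data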;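 note: plate controls were negative control wells for no effect and 2.5 mM tranylcypromine positive control for full effect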
Mac1 fbg inh – inhibitors of CD11b/CD18 adhesion to fibrinogen, primary screen, K562 cells, luminescence. Integrin beta-2 (Homo sapiens) + Integrin alpha-M (Homo sapiens), P05107+P11215. ATPlite luminescence; Mn2+ added to activate the integrin. inhibition, % at 10 µM. hit rate 0.54% among 93,000;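 active = primary inhibition of 50% or more at 10 µM, then 40% or more on retest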
Starred values were filed as active, the others as inactive; · = no result shown.

SMILES	CYP2C19 act	CYP2C9 act	CD11b adhes enh	CYP2C9 inh	CYP2C19 inh	Mac1 fbg inh
COc1ccc(OC)c(S(=O)(=O)N(C)CC(=O)Nc2ccccc2OC)c1	0.2	0.7	2	26	77*	-6
COC(=O)COc1ccc(S(=O)(=O)NCc2ccco2)cc1Cl	0.4	1	3	1	58*	5
CCn1c(CNc2ccc(Cl)cc2)nnc1SCC(=O)NCc1ccccc1	0.3	0.4	-3	55*	67*	-4
O=C(Nc1ccc2c(c1)OCCO2)c1cc2sccc2n1Cc1ccc(F)cc1	0.4	0.2	·	78*	60*	·
O=C(CCn1c(=O)c2sccc2n(CC(=O)NCc2ccco2)c1=O)NCc1ccccc1	0.8	0.4	3	61*	21	-18
CCOC(=O)c1cc2c(=O)n3cccc(C)c3nc2n(Cc2ccccc2Cl)c1=N	1	0.9	7	13	0	13
Cc1nc2c(C)cccn2c1/C(O)=C1\C(=O)C(=O)N(CCN2CCOCC2)C1c1cccs1 (centres undefined)	0.7	0.9	·	6	32	·
O=C1CCCc2c1[nH]c1ccccc21	1	2.2*	-5	-119	-2	-5
CCOc1ccccc1NC(=O)CSc1nnc(-c2ccccc2Cl)n1Cc1ccco1	0.3	0.5	1	49	70*	-5
CO/N=C(/CNC(=O)c1ccccc1Cl)c1ccc(Cl)cc1	0.1	0.5	·	47	91*	·
CCC(c1nnnn1C(C)(C)C)N1CCN(C2CCCC2)CC1 (centres undefined)	0.9	0.8	-1	22	8	-6
Cc1cc(C)cc(-n2nnnc2SCC(=O)Nc2nc(-c3ccc(F)cc3)cs2)c1	0.8	2.2*	·	-124	23	·
Cn1c(=O)[nH]c(=O)c2c1nc(N1CCOCC1)n2CC(O)COc1ccc2ccccc2c1 (centres undefined)	0.7	0.8	-2	24	30	-20
CC1(C)Cc2cccc(OCC(=O)Nc3cc(C(F)(F)F)ccc3N3CCOCC3)c2O1	0.8	0.5	-4	51*	19	17
O=C(Nc1ccc(N2CCN(C(=O)c3ccco3)CC2)cc1)c1ccccc1F	0.9	0.9	0	13	6	18
O=C(NC1CC2CCCC(C1)N2C(=O)Nc1ccccc1)c1ccncc1 (centres undefined)	0.1	0.6	4	40	92*	-9
CCOC(=O)N1CCC(Nc2c(NCCCN(CC)c3cccc(C)c3)c(=O)c2=O)CC1	0.9	1	0	2	13	-4
CC1=C(C(=O)OC(C)C)C(c2cccs2)C(C(=O)OC(C)C)=C(C)N1	·	·	-1	·	·	-3
COc1ccc(/C=N/N(C(C)=O)c2nc(-c3ccc(C)cc3)cs2)cc1	0.3	0.4	·	57*	73*	·
CCn1cc(CNC(=O)c2cc(Cl)ccc2OC)c(C)n1	0.5	1.6	-1	-64	47	-9
Cc1ccc(S(=O)(=O)c2c(C)cc(C)nc2Oc2cccc(C)c2C)cc1	0.9	0.8	1	16	13	3
O=C(CSc1nc2ccccc2[nH]1)NCC1CCCO1 (centres undefined)	·	·	5	·	·	-11
COc1ccccc1N(Cc1cc2cccc(C)c2[nH]c1=O)C(=O)C(C)C	0.8	0.6	-4	38	20	-16
Cc1nc(SCC(=O)Nc2ccc3c(c2)OCCO3)c2oc3ccccc3c2n1	0	0.3	·	73*	96*	·
Cc1cc(=O)oc(C)c1C(=O)Nc1cccc2ccccc12	0.6	1.1	-4	-11	38	-30
SMILES	CYP2C19 act	CYP2C9 act	CD11b adhes enh	CYP2C9 inh	CYP2C19 inh	Mac1 fbg inh
COC1CCCCC1NS(=O)(=O)c1ccccc1 (centres undefined)	0.4	0.9	-1	11	56*	-23
C=CC(C)Sc1nc2c(c(=O)n(C)c(=O)n2C)n1Cc1ccccc1Cl (centres undefined)	0.9	0.9	-2	13	6	-14
Cc1ccccc1OCCCCc1c(C)n[nH]c1C	0.3	0.5	-6	50*	65*	90*
Cc1cc(C)c(C)c(S(=O)(=O)N2C(=S)NC(=O)C2C(C)C)c1C (centres undefined)	0.9	0.7	-7	30	6	20
COC(=O)c1ccc(NC(=O)CN2C(=O)C3C4C=CC(C4)C3C2=O)cc1 (centres undefined)	0.9	0.8	-5	24	11	-38
Cc1ccc(-n2c(SCC(=O)Nc3cc(C)on3)nc3ccccc3c2=O)cc1	1	1	-2	3	2	3
COc1cccc(NS(=O)(=O)c2ccc3[nH]cc(C(=O)NCCC(C)C)c(=O)c3c2)c1	0.9	0.3	-1	70*	13	-1
CCC(=O)OCc1c(C(F)(F)F)nn(C)c1Sc1ccc(Cl)cc1	0.2	0.4	·	60*	75*	·
CCOc1ccc(CC(=O)Nc2c(C(=O)Nc3ccccc3)oc3ccccc23)cc1OCC	0.5	0.6	1	40	48	2
COCCN(CCOC)C(=O)c1cc2sc3ccccc3c2s1	0.7	2.8*	-3	-179	34	-4
COc1ccc(OC)c(N(CC(=O)N2CCc3ccccc3C2)S(C)(=O)=O)c1	0.8	1	·	4	24	·
CCN(Cc1nc2cc(OC)c(OC)cc2c(=O)[nH]1)C(=O)c1ccc(S(=O)(=O)N(C)C)cc1	0.7	0.5	0	54*	30	12
COc1ccc(/C=N/NC(=O)c2ccccc2Cl)cc1CSc1nc2ccccc2s1	0.5	0.2	-6	82*	51*	12
C/C(=N\NC(=O)c1c(Cl)c(C)nn1C)c1ccc(NC(=O)COc2ccc(Cl)cc2C)cc1	0.6	0.3	·	66*	42	·
COC(=O)c1cccc(NC(=O)CN(c2ccc3c(c2)OCO3)S(C)(=O)=O)c1C	0.1	0.3	-5	71*	90*	53
Cc1ccc(-n2nnnc2Sc2nc([N+](=O)[O-])nn2C)cc1C	·	·	-2	·	·	-4
CC(=O)c1ccc(NC(=S)N2C(C)CCCC2C)cc1 (centres undefined)	1.1	1	-4	-5	-11	17
O=C(O)C1C(c2ccccc2)C(C(=O)N2CCOCC2)C1c1ccccc1 (centres undefined)	1.1	1	3	4	-10	-18
COc1ccc(C(=O)Nc2cccc(OC)c2)cc1	0.5	0.8	0	18	48	6
CC(=O)N(CCC(Cc1ccccc1)c1ccc2c(c1)OCO2)Cc1ccccc1F (centres undefined)	0.1	0	-2	96*	88*	27
C=CCn1c(SCc2c(F)cccc2Cl)nnc1-c1ccco1	0	1.2	-1	-23	96*	-1
O=C1CC(c2cccc(Cl)c2)CC(O)=C1C=NCCCO (centres undefined)	0.9	2.7*	1	-170	11	-23
CCCN(CCC)C(=O)Cn1ccc(=N)c2ccccc21	1.1	1.1	-8	-12	-14	-8
Cc1cc(C)c(S(=O)(=O)c2ccccc2C)c(OCC(C)(C)C)n1	0.8	0.7	·	31	24	·

Bioassay records: PubChem BioAssay, Sanford-Burnham Center for Chemical Genomics
